Assay results as given in PubChem BioAssay (NCI).
Values joined by “and” are separate entries in the source; they are usually repeats but may differ in a detail not shown here. Equal values may be shown once. About 83,000 compounds went through this panel and 20% of them were active in at least one assay; those are over-represented in the sample as a whole.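 A percent growth of 40 corresponds to 60% growth inhibition; 0 means no net growth; -100 means all cells died. Active threshold: below 10.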 Active and inactive are the calls of the source.

The molecules below were run on MDA-MB-468 breast (assay: NCI-60 one-dose screen, 48 h (100 = growth as untreated, 0 = no growth, -100 = all killed)). Conditions: 10 µM unless noted.
O=C(CSc1nc2ccccc2c(=O)n1-c1ccc(Cl)c(Cl)c1)Nc1ccc(S(=O)(=O)Nc2ccc(Cl)nn2)cc1 was tested, and the growth was 116% (inactive). With O=C(O)c1ccc(-n2cc(/C=N/Nc3ccc(Cl)cc3Cl)c(-c3ccccc3)n2)cc1 the growth was 79.7% (inactive). With O=P(O)(O)OC1C(OP(=O)(O)O)C(OP(=O)(O)O)C(OP(=O)(O)O)C(OP(=O)(O)O)C1OP(=O)(O)O.[Cu+2] (centres undefined) the growth was 85.8% (inactive). For CCCn1cc2c(=O)nc3sc(Cc4ccccc4)c(C)n3c2n1, the growth was 111% (inactive). With Cc1ccc2nc3ccccc3c(NCc3ccccc3)c2c1 the growth was -11% (active). In the case of O=C(O)CCC(=O)c1ccc(C2CCCCCC2)cc1, the growth is reported as 105% (inactive). For CCCCCCN1C(=O)C2=C(c3ccc(Cl)cc3)Nc3c(c(C)nn3-c3ccccc3)C2c2ccccc21 (centres undefined), the growth was 84.5% (inactive). In the case of C=CCNCCN1C(=O)c2ccc3c4c(ccc(c24)C1=O)C(=O)N(CCNCC=C)C3=O, the growth is reported as -89.1% (active). For O=S(=O)(Nc1ccc(F)cc1)c1ccc(-c2cnc(C3CC3)o2)cc1, the growth was 4.54% (active). C[C@]12C[C@H](O)[C@H]3[C@@H](CCC4=CC(=O)CC[C@@]43C)[C@@H]1CC[C@@H]2C(=O)CO was tested, and the growth was 84.4% (inactive). OC(c1cccc(-n2ccc(C(F)(F)F)n2)c1)c1cnccc1NC1CCCCCC1 (centres undefined) was tested, and the growth was -59.4% (active). With CCOC(=O)C1(C(=O)OCC)N=C(c2ccccc2)C=C1c1ccccc1 the growth was 94.1% (inactive). O=C1c2cccc3cc([N+](=O)[O-])cc(c23)C(=O)N1CCN1CCCC1 was tested, and the growth was -53.4% (active). O=C(c1ccncc1)N1N=C(c2ccc(Cl)cc2)C[C@H]1c1cn(-c2ccccc2)nc1-c1ccccc1 was tested, and the growth was 88.5% (inactive). For O=C1NC(=O)C(Cc2ccccc2)(Cc2ccccc2)N1, the growth was 104% (inactive). With O=C1NC(=C(Cl)Cl)/C(=N/S(=O)(=O)N2CCC(C3(C(F)(F)F)N=N3)CC2)N1 the growth was 32.7% (inactive). With COC(=O)c1ccc2oc(NC(=O)c3ccc(N4CCOCC4)c([N+](=O)[O-])c3)nc2c1 the growth was 113% (inactive). In the case of CCCCNC(=O)c1ccc(OCC)cc1, the growth is reported as 117% (inactive). In the case of Fc1ccc2c(CN3CCO[C@H](COc4cccc(Cl)c4)C3)c[nH]c2c1, the growth is reported as -38.7% (active). With O=C(/C=C(O)/C=C/c1cccc2[nH]ccc12)/C=C/c1cccc2[nH]ccc12 the growth was 67.8% (inactive). In the case of OCCNCCNc1c2ccccc2nc2ccccc12, the growth is reported as 37.4% (inactive). In the case of COc1ccccc1-n1cc(C#N)c(N)c1C(=O)c1ccc(Br)cc1, the growth is reported as 31.3% (inactive). CCOC(=O)c1nnn(-c2ccccc2)c1C1=CN(C)CCC1 was tested, and the growth was 120% (inactive). C1=CC(c2nn3c(-c4ccccc4)nnc3s2)=Cc2ccccc2O1 was tested, and the growth was 44.9% (inactive). With COc1ccc(C(=O)/C=C/c2cccc(Nc3ccnc4cc(Cl)ccc34)c2)cc1 the growth was -2.59% (active). In the case of CN1C(=C2C(=O)OC(C)(C)OC2=O)CCC1C(=O)NCc1ccc(Cl)cc1Cl (centres undefined), the growth is reported as 75% (inactive). In the case of CN1CCN(c2ccc3cc(-c4nc5ccccc5[nH]4)c(=O)oc3c2)CC1, the growth is reported as 68.3% (inactive). For O=C1C=C(OCC=C(C(F)(F)F)C(F)(F)F)c2ccccc2C1=O, the growth was -51.2% (active). In the case of Cc1cccc2c3c(sc12)C(c1ccc(Cl)cc1)C(C#N)=C(N)O3 (centres undefined), the growth is reported as 17.3% (inactive). In the case of O=C(Nc1cccc(-n2cc(-c3ccncc3)c(-c3ccc(Cl)c(O)c3)n2)c1)Nc1ccc(Cl)c(Cl)c1, the growth is reported as 2.25% (active). For Cn1cc(-c2ccc3c(Nc4cccc(NC(=O)Nc5cccc(F)c5)c4)ncnc3c2)cn1, the growth was 3.69% (active). CC(CN(C)C)Oc1ccccc1NC1=C(Cl)C(=O)C(Nc2ccccc2OC(C)CN(C)C)=C(Cl)C1=O (centres undefined) was tested, and the growth was -64.2% (active). For O=[N+]([O-])c1ccc(Oc2ccccc2Cl)c([N+](=O)[O-])c1, the growth was 64.2% (inactive). In the case of CCC1NC(=O)c2cc(S(N)(=O)=O)c(Cl)cc2N1 (centres undefined), the growth is reported as 107% (inactive). N/C(=N\C(N)=N\c1nc2ccccc2s1)c1ccc2ccccc2c1 was tested, and the growth was 109% (inactive). CSc1ncccc1C(=O)OCC(=O)Nc1oc(C)c2c(C)n[nH]c(=O)c12 was tested, and the growth was 98% (inactive). With CCO/C=N/C1=C(C#N)C(c2ccc(OC)cc2)c2sc3c(C)cccc3c2O1 (centres undefined) the growth was -13% (active). For CN(C)CCCN1c2ccccc2Sc2ccc(Cl)cc21, the growth was 9.1% (active) and 105% (inactive) and 77.4% (inactive). For Cc1nn(-c2ccccc2)c(Oc2ccccc2)c1/C=N/NC(=O)Cn1c(=O)sc2ccccc21, the growth was 13.7% (inactive).
